Experimental data taken from PubChem BioAssay (NCI).
This is part of a sample that, as a whole, favours compounds with a hit. Of some 79,000 tested, about 15% had one in any assay. Active and inactive are the calls of the source. Rule as the data show it: active = growth inhibition above about 70%; inactive = the rest.

Legend:
[1] = NCI Yeast Anticancer Drug Screen. Data for the rad50 strain (AID 155);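 also: 0% = growth of vehicle-only cultures of the same strain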; settings: S. cerevisiae rad50 strain growth inhibition, hits give high values
Method in brief: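 Cells are treated with compound, grown, and their growth is then scored against vehicle-only cultures of the same repair-deficient yeast strain.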

[2] = NCI Yeast Anticancer Drug Screen. Data for the mec2-1 strain (AID 157); settings: S. cerevisiae mec2-1 strain, hits give high values
Method in brief: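 Readout is yeast growth inhibition, normalised to vehicle-treated controls, in the mec2-1 strain exposed to compound.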

[3] = NCI Yeast Anticancer Drug Screen. Data for the sgs1 mgt1 strain (AID 161);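 also: 0% = growth of cultures given vehicle only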; settings: S. cerevisiae sgs1 mgt1 strain, hits give high values
Method in brief: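 Percent growth inhibition was derived by comparing compound-exposed mutant yeast with vehicle-exposed cultures. The strain carries alterations in DNA damage repair.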

[4] = NCI Yeast Anticancer Drug Screen. Data for the cln2 rad14 strain (AID 165);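 also: 0% = growth equal to vehicle treated cultures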; settings: S. cerevisiae cln2 rad14 strain, hits give high values
Method in brief: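 Relative to vehicle controls, growth inhibition of compound-treated cln2 rad14 yeast was recorded.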

[5] = NCI Yeast Anticancer Drug Screen. Data for the bub3 strain (AID 167); settings: S. cerevisiae bub3 mutant strain, hits give high values
Method in brief: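 Part of a panel of yeast mutants defective in DNA damage repair or cell cycle regulation. Each strain is grown with compound, and inhibition is calculated relative to solvent-treated cultures.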

[6] = NCI Yeast Anticancer Drug Screen. Data for the mlh1 rad18 strain (AID 175); settings: S. cerevisiae mlh1 rad18 strain growth inhibition, hits give high values
Method in brief: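 Test agents were incubated with a yeast strain of defined genotype (DNA damage repair defect). Inhibition of growth was derived by comparison with vehicle-exposed cultures.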

[7] = at 5.0 µM (retest, dose inferred, filed as 0.5)
[8] = at 50.0 µM (retest, dose inferred, filed as 5.0)

Measured: growth inhibition

O=C1CCCC1C(=O)OC1CCCC1 (stereo not given)
inactive: [1]; [7] 42% | [1]; [8] 13% | [1]; at 50.0 µM -7.55% | [2]; [7] 13% | [2]; [8] 4% | [2]; at 50.0 µM -15% | [3]; [7] 7% | [3]; [8] 2% | [3]; at 50.0 µM -18.6% | [4]; [7] 14% | [4]; [8] 3% | [4]; at 50.0 µM 48.5% | [5]; [7] 24% | [5]; [8] 0% | [5]; at 50.0 µM -19.3% | [6]; [7] 14% | [6]; [8] 0% | [6]; at 50.0 µM -11.4%

O=c1[nH]c2cc(Cl)ccc2nc1/C=C(\O)c1ccc(N2CCN(c3ccc(/C(O)=C/c4nc5ccc(Cl)cc5[nH]c4=O)cc3)CC2)cc1
inactive: [1]; [7] 10% | [1]; [8] 12% | [2]; [7] 0% | [2]; [8] 19% | [3]; [7] -3% | [3]; [8] -12% | [4]; [7] 17% | [4]; [8] -10% | [5]; [7] 19% | [5]; [8] -15% | [6]; [7] -25% | [6]; [8] -7%
active: [1]; at 50.0 µM 95.8% | [2]; at 50.0 µM 96.3% | [3]; at 50.0 µM 94.2% | [4]; at 50.0 µM 90.8% | [5]; at 50.0 µM 94.5% | [6]; at 50.0 µM 94.2%

CCC(c1ccccc1)N1C(=O)c2ccccc2S1(=O)=O (stereo not given)
inactive: [1]; [7] -3% | [1]; [8] -3% | [1]; at 50.0 µM 33.4% | [2]; [7] -2% | [2]; [8] 22% | [2]; at 50.0 µM 14.3% | [3]; [7] -1% | [3]; [8] -2% | [3]; at 50.0 µM 25.3% | [4]; [7] -6% | [4]; [8] -3% | [4]; at 50.0 µM -19.6% | [5]; [7] 23% | [5]; [8] 50% | [6]; [7] -3% | [6]; [8] -2% | [6]; at 50.0 µM 32.5%
active: [5]; at 50.0 µM 92.2%

O=c1oc2c/c(=C\c3ccccc3)c(=O)c3cccc1c3-2
active: [1]; [8] 97% | [1]; at 50.0 µM 84.4% | [2]; [8] 95% | [2]; at 50.0 µM 88.7% | [3]; [8] 97% | [3]; at 50.0 µM 81.2% | [4]; [8] 96% | [4]; at 50.0 µM 87.2% | [5]; [8] 96% | [5]; at 50.0 µM 86.7% | [6]; [8] 96% | [6]; at 50.0 µM 78.7%
inactive: [1]; [7] -6% | [2]; [7] -2% | [3]; [7] 12% | [4]; [7] -7% | [5]; [7] -7% | [6]; [7] 28%

C/C(O)=C(/C=N\C(=S)Nc1ccc(Cl)c(Cl)c1)C(=O)Nc1ccccc1C
active: [3]; at 50.0 µM 73.5%
inactive: [1]; [7] -11% | [1]; [8] 40% | [1]; at 50.0 µM 67% | [2]; [7] -6% | [2]; [8] 26% | [2]; at 50.0 µM 39.6% | [3]; [7] 1% | [3]; [8] 22% | [4]; [7] -7% | [4]; [8] 34% | [4]; at 50.0 µM -10.2% | [5]; [7] -15% | [5]; [8] 13% | [5]; at 50.0 µM 51.6% | [6]; [7] 11% | [6]; [8] 22% | [6]; at 50.0 µM 57.7%

O=C(/C=C\c1ccccc1)/C=C/c1ccccc1
inactive: [1]; [7] 4% | [1]; [8] 39% | [1]; at 50.0 µM 40.5% | [2]; [7] -2% | [2]; [8] 8% | [2]; at 50.0 µM 12.6% | [3]; [7] 0% | [3]; [8] 24% | [3]; at 50.0 µM 28.2% | [4]; [7] -1% | [4]; [8] 4% | [4]; at 50.0 µM -14.3% | [5]; [7] 7% | [5]; [8] 53% | [5]; at 50.0 µM 27.9% | [6]; [7] -1% | [6]; [8] 17%
active: [6]; at 50.0 µM 70.8%

CNc1c(C(=O)Nc2ccccc2)c(=O)n(C)c(=O)n1C
inactive: [1]; at 50.0 µM 62.9% | [3]; at 50.0 µM 32.8% | [4]; at 50.0 µM 2.3%
active: [1]; [7] 99% | [1]; [8] 99% | [2]; [7] 100% | [2]; [8] 99% | [2]; at 50.0 µM 81% | [3]; [7] 99% | [3]; [8] 99% | [4]; [7] 99% | [4]; [8] 99% | [5]; [7] 99% | [5]; [8] 99% | [5]; at 50.0 µM 90.8% | [6]; [7] 99% | [6]; [8] 99% | [6]; at 50.0 µM 74.5%

O=C(/C=C/c1ccc2c(c1)OCO2)c1ccc(O)cc1
inactive: [1]; [7] -27% | [1]; [8] -21% | [1]; at 50.0 µM 61% | [2]; [7] -13% | [2]; [8] 21% | [2]; at 50.0 µM 44% | [3]; [7] -27% | [3]; [8] -31% | [3]; at 50.0 µM 40.8% | [4]; [7] -7% | [4]; [8] -11% | [4]; at 50.0 µM 65.2% | [5]; [7] -32% | [5]; [8] 5% | [5]; at 50.0 µM 61.5% | [6]; [7] -33% | [6]; [8] -17% | [6]; at 50.0 µM 14.6%

O=C(O)c1cc2c(cc1CC(Cc1ccc3c(c1)CCCC3)C(=O)O)CCCC2 (stereo not given)
inactive: [1]; [7] 20% | [2]; [7] 16% | [3]; [7] 19% | [4]; [7] 9% | [5]; [7] 7% | [6]; [7] 8%
active: [1]; [8] 95% | [1]; at 50.0 µM 86.3% | [2]; [8] 98% | [2]; at 50.0 µM 73.3% | [3]; [8] 98% | [3]; at 50.0 µM 70.2% | [4]; [8] 96% | [4]; at 50.0 µM 74.4% | [5]; [8] 98% | [5]; at 50.0 µM 76.2% | [6]; [8] 96% | [6]; at 50.0 µM 82.5%

Cc1ccc(O)c(Cc2ccc(Cl)cc2)c1
active: [1]; [8] 97% | [1]; at 50.0 µM 74.7% | [2]; [8] 99% | [2]; at 50.0 µM 99.8% | [3]; [8] 99% | [4]; [8] 99% | [4]; at 50.0 µM 99.5% | [5]; [8] 98% | [5]; at 50.0 µM 99.6% | [6]; [8] 96% | [6]; at 50.0 µM 99.6%
inactive: [1]; [7] -146% | [2]; [7] -54% | [3]; [7] -56% | [3]; at 50.0 µM 64.3% | [4]; [7] -80% | [5]; [7] -76% | [6]; [7] -119%
